Results reported in PubChem BioAssay AID602393 (Broad Institute, 2012).
Among all 350,000 compounds or so, about 7,000 (2%) were called active. Many of the other results were omitted from the sample, so actives are more common in it than they were. A number with no mark means an inactive call. No stated cut-off is given here; in the data, active means activation above about 40%; inconclusive means no clear call, values can overlap the other calls; inactive means below that.

Experiment: Bmi1 luciferase reporter increase in mESCs, primary screen, esBAF inhibitor project, mouse ES cells, Bmi1 luciferase knock-in, single point (AID 602393);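 further: 0% = median of the plate's neutral control wells and 100% = double that signal; a rise in the Bmi1 reporter signal indicates esBAF inhibition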
Conditions: 24 h, at 12.5 µM, hits give high values, 100% = twice the neutral-well signal
Compound `Cc1cc(C)cc(NC(=O)NC2CCCCCCC2)c1` has a reporter increase of 15.2%. For `COc1ccccc1-c1nnc(SCC(=O)Nc2ccccc2)o1`, the reporter increase was 50.9% (active). In the case of `CN1c2ccc(C3=CCCCC3)cc2[C@H]2[C@H](CCN2S(=O)(=O)c2ccccc2)[C@@H]1CO`, the reporter increase was 3.61%. `CN(C)CC(=O)N[C@@H]1CC[C@H](CC(=O)NCc2ccc(Cl)cc2)O[C@H]1CO` gave a reporter increase of 2.07%. In the case of `CSc1ccccc1OCc1cc(C(=O)N2C[C@H]3CC[C@H]2C3)no1`, the reporter increase was 87.7% (active). With `COc1cccc(/C=N\Nc2nncc(-c3ccccc3)n2)c1` the reporter increase was 4.67%. Compound `CC(OC(=O)c1c(F)cccc1F)C(=O)NCCC1=CCCCC1` (stereo not drawn) has a reporter increase of -1.99%. In the case of `Cc1csc(NC(=O)Nc2ccccc2[N+](=O)[O-])n1`, the reporter increase was 60.4% (active). Work on `O=C(/C=C/c1ccco1)NC(=S)Nc1ccccc1Br` yielded a reporter increase of 12.7%. With `CC(=O)Nc1ccc(C(=O)CSc2nc3ccc(C)cc3[nH]2)cc1` the reporter increase was 1.14%. With `CO[C@H]1CN(C)C(=O)c2ccc(NC(=O)c3cccc(Oc4ccccc4)c3)cc2OC[C@@H](C)NC[C@H]1C` the reporter increase was -1.39%. For `CC(C)NC(=O)N(C)C[C@@H]1Oc2ncc(C#CC3CC3)cc2C(=O)N([C@@H](C)CO)C[C@H]1C`, the reporter increase was 5.43%. Work on `COc1ccccc1NC(=O)C1CCCN(c2cc(C)nc3ncnn23)C1` (stereo not drawn) yielded a reporter increase of -8.67%. `CC(=O)Nc1ccc(S(=O)(=O)Nc2ccc(N3CCOCC3)c(F)c2)cc1` showed a reporter increase of 0.869%. `COc1ccccc1N1CCN(C(=O)CSc2nnc(-c3ccoc3C)o2)CC1` gave a reporter increase of -3.09%. Work on `CC(=O)c1c(C)[nH]c(C(=O)OCC(=O)Nc2c(C)cccc2C)c1C` yielded a reporter increase of -23.7%. `C[C@H]1CN([C@@H](C)CO)C(=O)c2cccc(NS(=O)(=O)c3ccc(F)cc3)c2O[C@@H]1CN(C)CC1CC1` showed a reporter increase of -4.49%. Compound `COc1cccc(OC)c1OCCN1CCN(C(=O)c2ccco2)CC1` has a reporter increase of -3.54%. For `Cc1c(C(=O)N2CCCc3ccccc32)sc2nc(-c3ccccc3)cn12`, the reporter increase was 69.3% (active). With `COc1ccc(NC(=O)N(C)C[C@H]2Oc3ccc(NC(=O)Cc4cn(C)c5ccccc45)cc3CC(=O)N([C@@H](C)CO)C[C@H]2C)cc1` the reporter increase was -1.83%. `CCn1c(SCC(=O)Nc2nccs2)nnc1-c1ccncc1` gave a reporter increase of -8.57%. For `CC(Sc1ncnc2c1cnn2-c1ccccc1)C(=O)Nc1ccc(N2CCOCC2)cc1` (stereo not drawn), the reporter increase was 13.9%. `Cc1ccccc1CSc1nnc(-c2cccnc2)n1N` gave a reporter increase of 17.5%. In the case of `O=C(NNC(=O)c1ccc2ccccc2c1)c1ccc(Cl)cc1`, the reporter increase was -2.35%. Compound `O=C(O)C[C@H]1C[C@@H]2c3cc(NC(=O)Nc4ccc(C(F)(F)F)cc4)ccc3O[C@@H]2[C@@H](CO)O1` has a reporter increase of 2.29%. For `O=C(c1cc(COc2c(F)cccc2F)on1)N1CCSCC1`, the reporter increase was 53.1% (active). In the case of `Cc1ccccc1NC(=S)NC(=O)Cc1ccc(Cl)cc1`, the reporter increase was 5.51%. `COc1ccc(S(=O)(=O)N(C)C[C@H]2OCCCC[C@H](C)Oc3ccc(NC(=O)Nc4ccc(F)cc4)cc3C(=O)N([C@@H](C)CO)C[C@H]2C)cc1` gave a reporter increase of 0.828%. `O=C(NC1CCCCCC1)C1CCN(C(=O)c2ccc(Cl)cc2)CC1` gave a reporter increase of 1.61%. Work on `COCC(=O)N1C[C@@H]2[C@H](c3ccccc31)[C@@H](CO)N2C(=O)C1CC1` yielded a reporter increase of -6.95%. `CCn1ccnc1CN(C)C(=O)c1ccc2nc(Cc3ccc(OC)cc3)oc2c1` gave a reporter increase of -2.21%. In the case of `C[C@@H]1CN([C@@H](C)CO)S(=O)(=O)c2ccc(C#Cc3ccccc3)cc2O[C@@H]1CN(C)C(=O)C1CC1`, the reporter increase was -5.48%. `O=C(NCCCn1ccnc1)c1ccccc1F` gave a reporter increase of -2.18%. With `C[C@@H]1CN([C@H](C)CO)C(=O)c2cc(-c3ccncc3)cnc2O[C@H]1CN(C)C` the reporter increase was 2.47%. With `Nc1nnnn1/N=C/c1cccs1` the reporter increase was 2.23%. In the case of `COc1ccc(Cc2nnc(NC(=O)Cc3cccs3)s2)cc1`, the reporter increase was -12.5%. Work on `C[C@@H]1CCCCO[C@@H](CN(C)C(=O)Cc2ccccc2)[C@H](C)CN([C@@H](C)CO)C(=O)c2cc(NC(=O)Nc3ccc(F)cc3)ccc2O1` yielded a reporter increase of 1.88%. `O=C(c1cc(-c2cccs2)on1)N1CCCCC1` showed a reporter increase of -2.46%. `O=S(=O)(c1ccc(SCc2ccccc2)nc1)N1CCCCCC1` gave a reporter increase of 8.09%. Work on `COc1ccc(NC(=O)N(C)C[C@H]2OCCCC[C@H](C)Oc3ccc(NS(C)(=O)=O)cc3C(=O)N([C@H](C)CO)C[C@@H]2C)cc1` yielded a reporter increase of 3.29%. In the case of `COc1ccc(-c2noc(CCC(=O)N3CCN(c4cccc(C)c4)CC3)n2)cc1`, the reporter increase was -6.31%. For `Cc1ccc(NC(=O)c2cc3ccccc3o2)cc1`, the reporter increase was 52.9% (active). With `O=C(Nc1ccccc1)c1ccc2nsnc2c1` the reporter increase was 28.4%. For `CCc1c(C)nc2cc(-c3cccs3)[nH]n2c1=O`, the reporter increase was 48.4% (active). Compound `COCCCNC(=O)COc1cc(C)c(Cl)c(C)c1` has a reporter increase of 4.32%. Compound `Cc1ccccc1OCC(=O)Nc1nc(C)c(C(=O)N(C)C)s1` has a reporter increase of 9.35%. Work on `Cc1cccc(C)c1NC(=O)COC(=O)c1c(C)nn(-c2ccccc2)c1C` yielded a reporter increase of -0.0425%. `CCCCSc1nnc(-c2ccc(C)cc2)o1` gave a reporter increase of 17.9%. `CO[C@H]1CN(C)C(=O)c2ccc(NC(=O)c3cc(C)on3)cc2OC[C@H](C)N(C)C[C@H]1C` showed a reporter increase of -3.45%. In the case of `CC(=O)Nc1ccc2c(c1)C(=O)N(C)[C@@H]1CC[C@H](CC(=O)NCc3ccccc3)O[C@H]1CO2`, the reporter increase was -6.55%. In the case of `CS(=O)(=O)Nc1ccc2c(c1)[C@H]1C[C@H](CC(=O)NCc3ccc(Oc4ccccc4)cc3)O[C@H](CO)[C@H]1O2`, the reporter increase was 7.43%. Compound `COc1ccc(CNC(=O)C[C@H]2CC[C@@H]3[C@H](COc4ccc(NC(=O)C5CC5)cc4C(=O)N3C)O2)cc1` has a reporter increase of -1.53%. In the case of `O=C(c1ccco1)N1CCN(C(=O)c2cc(-c3ccccc3F)no2)CC1`, the reporter increase was 66.3% (active). In the case of `O=C(c1ccco1)N1CCN(c2cccc(Cl)c2)CC1`, the reporter increase was 45.4% (active). For `CSCCNC(=O)c1ccc2nc(Cc3ccccc3F)oc2c1`, the reporter increase was 70.4% (active). In the case of `Cc1cccc(S(=O)(=O)N2C[C@H]3[C@@H](c4ccccc42)[C@H](CO)N3Cc2ccc3c(c2)OCO3)c1`, the reporter increase was -3.41%. Compound `Cc1nn(C(C)C(=O)NCCC2=CCCCC2)c(=O)c2nn(-c3ccccc3)c(C)c12` (stereo not drawn) has a reporter increase of 21%. `CCn1c(Cc2ccccc2)nnc1SCc1nc2ccccc2c(=O)[nH]1` showed a reporter increase of -5.17%. With `CCOc1ccccc1/C=N/Nc1nc2ccccc2o1` the reporter increase was 25.5%. Work on `CC(C)NC(=O)N(C)C[C@H]1Oc2ccc(NC(=O)CCC(F)(F)F)cc2CC(=O)N([C@@H](C)CO)C[C@@H]1C` yielded a reporter increase of -3.69%. Work on `O=C(Cn1c(NCCO)nc2ccccc21)c1ccc(Cl)cc1Cl` yielded a reporter increase of -0.748%. In the case of `Cc1ccc(OC(=O)c2c(C)nn(-c3ccccc3)c2C)cc1`, the reporter increase was 65% (active). For `COc1ccc(CNC(=O)c2ccc3oc(C(C)C)nc3c2)cc1`, the reporter increase was 47.5% (active). Work on `CCOC(=O)c1cc(-c2sc(NC(=O)c3ccccc3)nc2C)n(CCO)n1` yielded a reporter increase of 12.3%. With `O=C(CSc1nc2ccccc2c(=O)n1-c1ccc(F)cc1)NC1CC1` the reporter increase was -5.85%. For `O=c1cc(-c2ccccc2)[nH]c2cc(F)ccc12`, the reporter increase was 7.27%. Work on `C[C@@H]1CN([C@@H](C)CO)C(=O)c2cc(NS(=O)(=O)c3ccccc3)ccc2O[C@@H](C)CCCCO[C@@H]1CN(C)S(=O)(=O)c1cccs1` yielded a reporter increase of 6.97%. With `Oc1cccc(CCc2ccccn2)c1` the reporter increase was 45.8% (active). `C[C@H](CO)N1C[C@H](C)[C@H](CN(C)C(=O)Nc2ccc3c(c2)OCO3)Oc2ccc(NS(=O)(=O)c3ccc(Cl)cc3)cc2CC1=O` gave a reporter increase of 4.87%. In the case of `CO[C@@H]1CN(C)C(=O)c2cc(NC(=O)C3CCCC3)ccc2OC[C@@H](C)N(Cc2ccc(F)cc2)C[C@H]1C`, the reporter increase was 8.36%. With `C[C@H](CO)N1C[C@H](C)[C@@H](CN(C)Cc2ccncc2)OCCCC[C@H](C)Oc2ccc(NS(=O)(=O)c3ccc(Cl)cc3)cc2C1=O` the reporter increase was 0.433%. `CNC[C@H]1Oc2ccc(NC(=O)Nc3ccc4c(c3)OCO4)cc2CC(=O)N([C@H](C)CO)C[C@H]1C` gave a reporter increase of 0.772%. `Cn1c(=O)n(C)c2cc(C(=O)Nc3ccc(Br)cc3)ccc21` gave a reporter increase of 6.69%. With `COc1ccc(S(=O)(=O)N(C)C[C@H]2Oc3ccc(NC(=O)Nc4ccccc4)cc3CC(=O)N([C@H](C)CO)C[C@@H]2C)cc1` the reporter increase was -4.23%. In the case of `COc1ccc(NC(=O)N(C)C[C@H]2OCCCC[C@@H](C)Oc3ccc(NC(=O)Nc4ccc5c(c4)OCO5)cc3C(=O)N([C@H](C)CO)C[C@@H]2C)cc1`, the reporter increase was 49.3% (active). Work on `COc1ccccc1OCCCC(=O)Nc1ccc2c(c1)OCCO2` yielded a reporter increase of 4.46%. Compound `O=C(c1cc(-c2ccc(O)cc2)on1)N1CCOCC1` has a reporter increase of -6.48%. `COC(=O)Cc1c(C)c2ccc(OCC(=O)NCc3ccc4c(c3)OCO4)cc2oc1=O` gave a reporter increase of 4.08%.
